According to PubChem BioAssay (NCI):
This is part of a sample that, as a whole, favours compounds with a hit. Of some 83,000 tested, about 20% had one in any assay.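 Activity criterion: percent growth below 10, measured after cells in 96-well plates were exposed to a single compound concentration for 48 hours.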 Calls of active or inactive are those of the source.

test system: KM12 colon; assay: NCI-60 one-dose screen, 48 h (100 = growth as untreated, 0 = no growth, -100 = all killed); details: 10 µM

SMILES	growth
OCC1OC(n2ccc3c(NO)ncnc32)C(O)C1O (centres undefined)	-26.6% (active)
C[C@]12CC[C@@H]3c4ccc(OS(=O)(=O)O)cc4CC[C@H]3[C@@H]1CC[C@@H]2NS(=O)(=O)c1ccc(-c2ccccc2)cc1	60.5% (inactive)
CCN1CCN(CCC(=O)Nc2cccc(-n3cc(-c4ccncc4)c(-c4ccc(Cl)c(OC)c4)n3)c2)CC1	15.7% (inactive)
COc1ccc(-c2nnc(SCC(=O)Nc3ccc(C(=O)/C=C/c4ccccc4)cc3)n2-c2ccccc2)cc1OC	91.7% (inactive)
